From the supplement of paper PMC6555819

What was measured:
Experiment in all cases: PBM binding z-score (relative to random genomic background probes); higher = stronger binding; sequences stand for … in GC…GCGATTGACAGCGTAGAATGAAGG
[1] = system: FXR:RXRa (NR concentration 270 nM, RXRa partner concentration 90 nM)
Method in brief: (§1)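 Each nuclear receptor dimer, without ligand, was incubated for 1 h on custom Agilent 4×180K protein-binding microarrays. Binding was detected with antibodies against each partner (one per run), and scanned fluorescence was regression-normalized. The binding z-scores are referenced to random human genomic background probes.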

[2] = system: LXRa homodimer (NR concentration 270 nM)
Method in brief: as §1

[3] = system: LXRb homodimer (NR concentration 270 nM)
Method in brief: as §1

[4] = system: PPARg:RXRa (NR concentration 180 nM, RXRa partner concentration 90 nM)
Method in brief: as §1

[5] = system: PPARg:RXRa 270nM:90nM, anti-RXR (NR concentration 270 nM, RXRa partner concentration 90 nM)
Method in brief: as §1

[6] = system: PPARg:RXRa 30nM:10nM, anti-RXR (NR concentration 30 nM, RXRa partner concentration 10 nM)
Method in brief: as §1

[7] = system: PPARg:RXRa 90nM:30nM, anti-RXR (NR concentration 90 nM, RXRa partner concentration 30 nM)
Method in brief: as §1

[8] = system: PPARg:RXRa DBDmut IVT, anti-RXR (DBD mutation: RXRa K156A/R161A, NR concentration 270 nM, RXRa partner concentration 90 nM)
Method in brief: as §1

[9] = system: LXRa:RXRa (NR concentration 270 nM, RXRa partner concentration 90 nM)
Method in brief: as §1

[10] = system: PPARa:RXRa (NR concentration 270 nM, RXRa partner concentration 90 nM)
Method in brief: as §1

Row | Sequence | PBM binding z-score [1] | PBM binding z-score [2] | PBM binding z-score [3] | PBM binding z-score [4] | PBM binding z-score [5] | PBM binding z-score [6] | PBM binding z-score [7] | PBM binding z-score [8] | PBM binding z-score [9] | PBM binding z-score [10]
1 | CCTTACGGGTCAAGGTTATAGCCCGGGTGGTACG | 5.51 | 0.231 | -0.334 | 4.06 | 4.86 | 1.37 | 3.74 | 1.8 | – | –
2 | AGAATGAGGTTAAACGTAGATCAGGGAAGAAAGT | 4.05 | -0.194 | 0.141 | 4 | 4.04 | 1.87 | 3.12 | 6.01 | – | –
3 | ACTTACGGCTCAACGAGGTTATAGCACGCGTATA | 0.333 | 0.28 | 0.162 | 0.821 | -0.0206 | -0.186 | -0.0465 | -0.0346 | – | –
4 | TACCCTAGGTCATTCAGGGGCCAGTATAGAAAGC | 4.73 | 8.12 | 4.99 | 2.52 | 2.63 | 0.859 | 2.15 | 1.8 | – | –
5 | AGAATGAGGTTACCAAAGTTCAGGGAAACGCTTG | 3.73 | 7.31 | -0.0133 | 3.65 | 4.08 | 1.65 | 3.24 | 3.96 | – | –
6 | CGTCAAACTTCAACTAAGGTAACGTAAAGCACGC | 0.562 | 0.473 | 0.584 | 0.587 | 0.064 | 0.351 | 0.111 | 0.0564 | – | –
7 | TACCCTAGGTCATTGGGCCAGTATAGTACGCATC | 4.66 | 8.18 | 3.83 | 4.27 | 4.04 | 1.23 | 2.96 | 3.2 | – | –
8 | GCTAGTTGGTCAGTAAAAGGTGACACACCGGTCG | 0.000592 | -0.18 | -0.568 | 0.834 | 1.59 | -0.104 | 1.02 | 0.643 | – | –
9 | CGTCAAAGTTCAACTGAGGTAACGTAAAGCACGC | 7.32 | 5.02 | 2 | 5.04 | 5.58 | 2.33 | 4.11 | 0.26 | – | –
10 | CCTTACGGGTCACTCCAGGTCATAGCATCGGAGT | 5.36 | 7.03 | 0.548 | 4.38 | 4.54 | 1.86 | 3.2 | 2.73 | – | –
11 | TCGCCTAGGTCATGGGCCAGTATACCACGCGAAC | 4.68 | 0.142 | -0.146 | 3.52 | 3.4 | 1.9 | 2.9 | 1.88 | – | –
12 | TCTGCTAGGTCATCGATGGTCAGCTAATCTGCTA | – | -0.333 | -0.256 | 1.74 | 3.32 | 1.82 | 2.45 | 3.54 | 3.21 | 3.2
